Measurements published in the supplement of paper PMC6609913.
Structures can show the parent of a compound that is named as a salt. ± gives the standard deviation of the averaged measurements. The full ranking holds about 1,300 compounds; the median of “normalised cell viability” is about 1, and the lowest 2% start at about 0.14. Shown is part of a subset that was picked to be rich in the lowest values.

System: V-C8 (BRCA2-deficient hamster cells)
Test: normalised cell viability (fraction of plate median); higher = more viable cells (less toxic)
Conditions: 5 µM
Method in brief: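 BRCA2-deficient hamster V-C8 cells and BRCA2-restored V-C8 cells were plated in 96-well plates, and library drugs were added 24 h later at 5 μM in 100 μl medium. Exposure lasted 3 days in screen 1 and 6 days in screen 2, next to solvent-only wells. Viability was then read by resazurin assay, median-plate normalised and averaged across triplicate wells.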

Row | SMILES | normalised cell viability (treatment time: 3 days) | normalised cell viability (treatment time: 6 days)
1 | CCCNC(C)C(=O)Nc1c(C)csc1C(=O)OC (centres undefined) [Articaine hydrochloride] | 1.03 ± 0.024 | 1.06 ± 0.084
2 | C#CCN(C)CCCOc1ccc(Cl)cc1Cl [Clorgyline hydrochloride] | 1.11 ± 0.063 | 1.019 ± 0.0054
3 | CC(C)NCC(O)c1ccc(O)c(O)c1 (single isomer, unassigned; (+)) [(+)-Isoproterenol (+)-bitartrate salt] | 1.028 ± 0.0063 | 0.926 ± 0.063
4 | CC[C@]12CCCN3CCc4c(n(c5ccccc45)C(=O)C1)[C@@H]32 [Eburnamonine (-)] | 0.362 ± 0.016 | 0.643 ± 0.11
5 | Cc1ccccc1C(OCCN(C)C)c1ccccc1 (centres undefined) [Orphenadrine hydrochloride] | 1.05 ± 0.14 | 0.964 ± 0.14
6 | C=CC[N@@+]12CC[C@@]34c5ccccc5N5/C=C6/[C@H]7C[C@H]8[C@@]9(CC[N@@+]8(CC=C)C/C7=C/CO)c7ccccc7N(/C=C(/[C@@H](C[C@@H]31)/C(=C\CO)C2)[C@H]54)[C@@H]69 [Alcuronium chloride] | 0.939 ± 0.13 | 1.03 ± 0.079
7 | Cc1c(Nc2ncccc2C(=O)O)cccc1C(F)(F)F [Flunixin meglumine] | 1.1 ± 0.11 | 1.03 ± 0.037
8 | O=C(CCCCC(=O)Nc1c(I)cc(I)c(C(=O)O)c1I)Nc1c(I)cc(I)c(C(=O)O)c1I [Iodipamide] | 1.03 ± 0.06 | 0.972 ± 0.029
9 | CCCCCNC(=N)N/N=C/c1c[nH]c2ccc(OC)cc12 [Tegaserod maleate] | 0.124 ± 0.011 | 0.164 ± 0.016
10 | COC(=O)Nc1nc2cc([S+]([O-])c3ccccc3)ccc2[nH]1 (centres undefined) [Oxfendazol] | 0.712 ± 0.076 | 0.775 ± 0.014
11 | NNc1nncc2ccccc12 [Hydralazine hydrochloride] | 0.9847 ± 0.0028 | 1.03 ± 0.027
12 | CN1CCN(c2c(F)cc3c(=O)c(C(=O)O)cn(CCF)c3c2F)CC1 [Fleroxacin] | 0.982 ± 0.046 | 0.977 ± 0.051
13 | COc1cccc2c1C(=O)c1c(O)c3c(c(O)c1C2=O)C[C@@](O)(C(=O)CO)C[C@@H]3O[C@H]1C[C@H](N)[C@@H](O)[C@H](C)O1 [Epirubicin hydrochloride] | 0.123 ± 0.013 | 0.163 ± 0.016
14 | Clc1ccc(CSC(Cn2ccnc2)c2ccc(Cl)cc2Cl)cc1 (centres undefined) [Sulconazole nitrate] | 0.983 ± 0.067 | 0.829 ± 0.043
15 | C1CCC(C(CC2CCCCN2)C2CCCCC2)CC1 (centres undefined) [Perhexiline maleate] | 0.126 ± 0.011 | 0.109 ± 0.0083
16 | COc1cccc2c1C(=O)c1c(O)c3c(c(O)c1C2=O)C[C@@](O)(C(C)=O)C[C@@H]3O[C@H]1C[C@H](N)[C@H](O)[C@H](C)O1 [Daunorubicin hydrochloride] | 0.141 ± 0.011 | 0.124 ± 0.0055

Row | SMILES | normalised cell viability (treatment time: 3 days) | normalised cell viability (treatment time: 6 days)
17 | CCN(CC)CCOC(=O)C(c1ccccc1)C1CCCCC1 (centres undefined) [Drofenine hydrochloride] | 1.02 ± 0.038 | 1.02 ± 0.07
18 | CCN(CC)CCOC(=O)C(Cc1cccc2ccccc12)CC1CCCO1 (centres undefined) [Nafronyl oxalate] | 0.1613 ± 0.00033 | 0.14 ± 0.0088
19 | CC(C)(S)[C@@H](N)C(=O)O [Penicillamine] | 0.964 ± 0.074 | 1.04 ± 0.097
20 | O=C1C=CC(=O)c2c1ccc1c2ccc2ccccc21 [Chrysene-1,4-quinone] | 1.02 ± 0.061 | 1.06 ± 0.12
21 | CCCc1cc(=O)[nH]c(=S)[nH]1 [Propylthiouracil] | 1.02 ± 0.022 | 1.025 ± 0.009
22 | C[C@@]1(O)CCOC(=O)C1 [Mevalonic-D, L acid lactone] | 1.12 ± 0.05 | 1.05 ± 0.18
23 | CC(C)(C)c1ccc(C(O)CCCN2CCC(C(O)(c3ccccc3)c3ccccc3)CC2)cc1 (centres undefined) [Terfenadine] | 0.13 ± 0.0051 | 0.1 ± 0.0041
24 | Nc1cc(-c2ccncc2)c[nH]c1=O [Amrinone] | 0.938 ± 0.029 | 0.951 ± 0.018
25 | CC(=C(CCO)SSCC1CCCO1)N(C=O)Cc1cnc(C)nc1N (stereo in doubt) [Fursultiamine Hydrochloride] | 1.03 ± 0.025 | 1.03 ± 0.0084
26 | CC(C)(C(=O)O)c1ccc(C(O)CCCN2CCC(C(O)(c3ccccc3)c3ccccc3)CC2)cc1 (centres undefined) [Fexofenadine HCl] | 1.09 ± 0.02 | 1.04 ± 0.046
27 | COc1cc([C@@H]2c3cc4c(cc3[C@@H](O[C@@H]3O[C@@H]5CO[C@@H](C)O[C@H]5[C@H](O)[C@H]3O)[C@H]3COC(=O)[C@H]23)OCO4)cc(OC)c1O [Etoposide] | 0.155 ± 0.0057 | 0.133 ± 0.017
28 | COC(=O)Nc1nc2cc(C(=O)c3ccccc3)ccc2[nH]1 [Mebendazole] | 0.164 ± 0.0056 | 0.13 ± 0.0086
29 | COc1c(O[C@@H]2O[C@H](CO)[C@@H](O)[C@H](O)[C@H]2O)cc2c(c1OC)-c1ccc(SC)c(=O)cc1[C@@H](NC(C)=O)CC2 [Thiocolchicoside] | 1.22 ± 0.36 | 0.97 ± 0.017
30 | Nc1c2ccccc2nc2ccccc12 [Aminacrine] | 0.127 ± 0.015 | 0.164 ± 0.015
31 | CN1CCCN=C1/C=C/c1cccs1 [Pyrantel tartrate] | 1.06 ± 0.019 | 1.02 ± 0.079
32 | CCCCc1cc2ccccc2c(OCCN(C)C)n1 [Dimethisoquin hydrochloride] | 1.03 ± 0.087 | 1.04 ± 0.05
